Common to all, as to assay: NCI-60 one-dose screen, 48 h (100 = growth as untreated, 0 = no growth, -100 = all killed)
One test concerns K-562 leukemia. The settings on record: 10 µM unless noted.
Another test deals with MALME-3M melanoma. The settings on record: 10 µM unless noted.
A further test relates to MDA-MB-231 breast. As to conditions: 10 µM unless noted.
In another test the test system is RXF 393 renal. As to conditions: 10 µM unless noted.
For another test, the system named is SF-268 CNS. The settings on record: 10 µM unless noted.
For a further test, the system named is SF-295 CNS. As to conditions: 10 µM unless noted.
The test system of the next test is SF-539 CNS. As to conditions: 10 µM unless noted.
In a further test the test system is UACC-257 melanoma. As to conditions: 10 µM unless noted.
The next test has as its system M14 melanoma. The settings on record: 10 µM unless noted.
A further test has as its system HCT-15 colon. As to conditions: 10 µM unless noted.
The test system of the next test is HT29 colon. As to conditions: 10 µM unless noted.
In a further test the test system is SNB-75 CNS. As to conditions: 10 µM unless noted.
The next test deals with SNB-19 CNS. As to conditions: 10 µM unless noted.
The subject of the next test is U251 CNS. As to conditions: 10 µM unless noted.
The test system of the next test is PC-3 prostate. The settings on record: 10 µM unless noted.
A further test has as its system SK-MEL-5 melanoma. The settings on record: 10 µM unless noted.
In the next test the test system is UACC-62 melanoma. The settings on record: 10 µM unless noted.
A further test deals with LOX IMVI melanoma. The settings on record: 10 µM unless noted.
The subject of the next test is SK-MEL-28 melanoma. As to conditions: 10 µM.
The test system of the next test is SK-MEL-2 melanoma. As to conditions: 10 µM unless noted.

The panel holds about 83,000 compounds, 20% with a hit somewhere; the sample as a whole holds those more often.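 The test compound was applied at a single concentration to cells in 96-well plates for 48 hours, and percent growth was recorded.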 A number with no mark means an inactive call. Activity calls are given as the source filed them. Rule for the calls: active = growth percent below 10; inactive = the rest.

As for `CCOC(=O)c1sc(-c2ccc(OS(=O)(=O)c3ccccc3[N+](=O)[O-])c(C=O)c2)nc1C`, the growth in the test with K-562 leukemia is 12.8%; with MALME-3M melanoma it was 37.8%; with MDA-MB-231 breast it was 84%; in the test on RXF 393 renal, 108%; in the test on SF-268 CNS, 46.6%; in the test with SF-295 CNS, 107%. Further, the growth was 76.6% with SF-539 CNS; 49.5% in the test with UACC-257 melanoma; 5.91% (active) in the test on M14 melanoma; 6.3% (active) in the test with HCT-15 colon; 110% in the test with HT29 colon; 73.4% with SNB-75 CNS. The growth in the test on SNB-19 CNS was 76.1%; with U251 CNS, 43%; in the test on PC-3 prostate, 70%; in the test with SK-MEL-5 melanoma, -57.3% (active); with UACC-62 melanoma it was 64%; in the test on LOX IMVI melanoma, -6.91% (active). Also, the growth was 79.4% in the test with SK-MEL-28 melanoma and 86.6% in the test on SK-MEL-2 melanoma.

Consider `O=C(c1nc2ccccc2[nH]1)C1C(c2ccc(F)cc2)C2CC3CCCCC3N2[C@@]12C(=O)Nc1ccc(Cl)cc12` (stereo not given in full), for which the growth was 29.4% with K-562 leukemia; 42.6% in the test on MALME-3M melanoma; 43.3% in the test with MDA-MB-231 breast; 9.81% (active) with RXF 393 renal; 57% in the test on SF-268 CNS; 29% in the test on SF-295 CNS. For the same compound, the growth was 55.5% in the test on SF-539 CNS; 58.9% with UACC-257 melanoma; 40.7% in the test on M14 melanoma; 28% with HCT-15 colon; 24.9% in the test on HT29 colon; 36.7% in the test with SNB-75 CNS. Further, the growth with SNB-19 CNS was 54.1%; in the test on U251 CNS it was 51.2%; in the test with PC-3 prostate, 35.4%; in the test on SK-MEL-5 melanoma, 47.3%; in the test with UACC-62 melanoma, 55.1%; with LOX IMVI melanoma it was 46%. The growth was 61% with SK-MEL-28 melanoma and 65.8% with SK-MEL-2 melanoma.

For the compound `CCC1=C[C@@H]2CN(C1)Cc1c([nH]c3ccccc13)[C@@](C(=O)OC)(c1cc3c(cc1OC)N(C)[C@H]1[C@@](O)(C(=O)OC)[C@H](OC(C)=O)[C@]4(CC)[C@@H]5C[C@@H]5CN5CC[C@]31[C@@H]54)C2`, the growth with K-562 leukemia is -10% (active); in the test on MALME-3M melanoma it was -63.9% (active); with MDA-MB-231 breast, -45.4% (active); in the test on RXF 393 renal, 29.5%; with SF-268 CNS, 8.9% (active); in the test with SF-295 CNS, 20.1%. Also, the growth with SF-539 CNS is -17.5% (active); in the test with UACC-257 melanoma it was 32.8%; in the test on M14 melanoma, -22.3% (active); with HCT-15 colon, 13.4%; with HT29 colon, -23.3% (active); with SNB-75 CNS, 3.05% (active). For the same compound, the growth was 55.7% with SNB-19 CNS; 7.9% (active) in the test on U251 CNS; 22.5% in the test on PC-3 prostate; -79.9% (active) in the test with SK-MEL-5 melanoma; 12.6% in the test with UACC-62 melanoma; 3.68% (active) in the test on LOX IMVI melanoma. Further, the growth with SK-MEL-28 melanoma is 14.4%; in the test with SK-MEL-2 melanoma it was 10.4%.

Consider `O=C1c2cc(Br)ccc2Oc2cc([N+](=O)[O-])ccc2N1c1ccc(I)cc1F`, for which the growth was 101% in the test with K-562 leukemia; 99.8% in the test with MALME-3M melanoma; 101% in the test on MDA-MB-231 breast; 94.5% in the test on RXF 393 renal; 93.1% in the test with SF-268 CNS; 98.2% with SF-295 CNS. For the same compound, the growth with SF-539 CNS is 101%; in the test with UACC-257 melanoma, 97.6%; in the test with M14 melanoma, 91.8%; in the test with HCT-15 colon, 97.7%; in the test on HT29 colon, 99.6%; in the test on SNB-75 CNS it was 89.5%. For the same compound, the growth was 94% in the test with SNB-19 CNS; 94.4% with U251 CNS; 103% with PC-3 prostate; 99.2% in the test with SK-MEL-5 melanoma; 87.2% in the test on UACC-62 melanoma; 93.5% in the test on LOX IMVI melanoma. Moreover, the growth with SK-MEL-28 melanoma was 113%; in the test with SK-MEL-2 melanoma, 101%.

Regarding `CCOC(=O)c1sc(-c2ccc(OS(=O)(=O)c3ccc(Br)s3)c(C=O)c2)nc1C`, the growth in the test on K-562 leukemia is 9.45% (active); with MALME-3M melanoma, 13.2%; in the test on MDA-MB-231 breast, 4.99% (active); in the test on RXF 393 renal, 51.7%; in the test with SF-268 CNS it was 16.4%; in the test with SF-295 CNS it was 32.8%. Also, the growth in the test with SF-539 CNS was -5.53% (active); with UACC-257 melanoma, 28.8%; in the test with M14 melanoma, 1.87% (active); in the test with HCT-15 colon it was 1.83% (active); in the test on HT29 colon, -17.9% (active); in the test on SNB-75 CNS, -5.48% (active). The growth with SNB-19 CNS was 14.4%; in the test with U251 CNS, -4.79% (active); with PC-3 prostate it was 20.1%; with SK-MEL-5 melanoma, -92.6% (active); in the test with UACC-62 melanoma, 12.3%; with LOX IMVI melanoma, -54.5% (active). Besides, the values for the growth with SK-MEL-28 melanoma and in the test on SK-MEL-2 melanoma were 55% and 11.3%, respectively.

With `O=c1oc2ccc(I)cc2c(=O)n1-c1ccc(Cl)cc1F`, the growth is 4.68% (active) in the test on K-562 leukemia; -21.2% (active) in the test with MALME-3M melanoma; -12.6% (active) in the test with MDA-MB-231 breast; 4.98% (active) with RXF 393 renal; 12% in the test on SF-268 CNS; -48.1% (active) in the test with SF-295 CNS. In addition, the growth with SF-539 CNS was 7.99% (active); in the test on UACC-257 melanoma, -15.1% (active); with M14 melanoma, 9.12% (active); with HCT-15 colon it was 2.13% (active); in the test on HT29 colon, 63.6%; with SNB-75 CNS it was -12.3% (active). For the same compound, the growth in the test with SNB-19 CNS was 20.8%; with U251 CNS it was 0.686% (active); with PC-3 prostate it was -0.803% (active); in the test with SK-MEL-5 melanoma it was -87.2% (active); in the test on UACC-62 melanoma, -15.8% (active); in the test with LOX IMVI melanoma, 13%. Besides, the growth in the test with SK-MEL-28 melanoma was 10.9%; in the test with SK-MEL-2 melanoma, -28.6% (active).

Regarding `COc1ccc(Cn2c(Br)c3c(c2Br)-c2nc(N)sc2CC3)cc1`, the growth in the test with K-562 leukemia was 4.07% (active); in the test with MALME-3M melanoma it was 21.9%; in the test with MDA-MB-231 breast, 37%; in the test on RXF 393 renal, 16.3%; with SF-268 CNS, 45.2%; in the test with SF-295 CNS, 70.3%. The growth is 39.9% with SF-539 CNS; 70.4% in the test with UACC-257 melanoma; 13.9% in the test with M14 melanoma; 29.9% with HCT-15 colon; 16.8% in the test on HT29 colon; 38.2% in the test with SNB-75 CNS. Also, the growth in the test with SNB-19 CNS was 66.9%; in the test on U251 CNS it was 36.5%; in the test on PC-3 prostate, 56.6%; in the test on SK-MEL-5 melanoma it was 15.1%; in the test with UACC-62 melanoma it was 27.5%; with LOX IMVI melanoma, 35.7%. Besides, the growth with SK-MEL-28 melanoma is 46.1%; with SK-MEL-2 melanoma, 22%.

For the origin of these results see PubChem BioAssay (NCI).
